Screens: PubChem BioAssay, several laboratories
NRP1-CendR mod = NRP-1/CendR interaction modulation; O14786; FAM-RPARPAR peptide binding to NRP-1, fluorescence polarization; inhibition, % at 25 µM; hit rate 0.85% among 360,000; AID 602438;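 active means inhibition or corrected inhibition above about 18%, plus a signal ratio from 0.5 to 1.5, limit read from the data, passing the limit was not always enough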
RAD54 inh = blocks human RAD54 Holliday junction branch migration. inhibition, % at 10.4 µM. FAM/BHQ fluorescence. Q92698. hit rate 0.14% among 360,000;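 active means mean normalized replicate activity at least 40 and at least half of replicates scoring 40 or more; inconclusive means only one of the two criteria met; inactive means mean below 40 and under half of replicates reaching 40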;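 further: 0% = median of neutral control wells and 100% = median of positive control wells; inhibitors cause a drop in the FAM fluorescence signal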
FID counter = counter-screen for HCV NS3 helicase inhibitors: DNA intercalator displacement; DNA fluorescent intercalator displacement, fluorescence; inhibition, % at 7.9 µM; hit rate 0.17% among 290,000; AID 1845; in the data active means inhibition above about 37%;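 further: 0% = vehicle and 100% = reference compound; higher means more ethidium bromide displaced from hairpin DNA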
N-glyco inh = N-linked glycosylation inhibition | D54 ERlucT glycosylation luciferase reporter, 24 h; percent of 100 nM tunicamycin response | hit rate 0.23% among 360,000 | reporter increase, % at 12.5 µM;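 active means mean luciferase reporter signal, scaled so untreated is 0 and the glycosylation-blocking control 100, at or above a set limit in every replicate; inconclusive means mean reaches the limit but not every replicate does; inactive means mean below the limit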;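 further: luciferase carries N-glycosylation sites so blocking glycosylation raises the light; 0% = median of neutral control wells and 100% = median of 100 nM tunicamycin wells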
RAD52 inh = inhibitors of human RAD52 DNA annealing; recombinant RAD52 DNA annealing, FRET fluorescence; inhibition, % at 18.7 µM; hit rate 0.46% among 360,000; AID 651710; P43351;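 active means every replicate showing at least 50% inhibition; inconclusive means mean inhibition at least 50% but not in every replicate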
Target sequence (P43351 whole entry, looked up): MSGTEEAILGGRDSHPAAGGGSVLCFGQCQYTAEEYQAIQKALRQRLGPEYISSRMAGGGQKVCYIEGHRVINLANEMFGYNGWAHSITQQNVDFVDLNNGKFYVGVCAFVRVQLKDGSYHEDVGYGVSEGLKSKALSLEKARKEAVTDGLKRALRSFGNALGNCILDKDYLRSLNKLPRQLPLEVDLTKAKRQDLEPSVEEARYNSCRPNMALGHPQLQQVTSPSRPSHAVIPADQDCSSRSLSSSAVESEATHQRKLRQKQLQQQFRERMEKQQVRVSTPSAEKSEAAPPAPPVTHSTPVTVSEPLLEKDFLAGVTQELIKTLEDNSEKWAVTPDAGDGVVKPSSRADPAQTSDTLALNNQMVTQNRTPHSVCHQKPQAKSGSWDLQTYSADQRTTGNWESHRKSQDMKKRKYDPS
miR122 inh = inhibitors of miR-122 in Huh7 cells. Huh7 miR-122 Renilla luciferase sensor, 48 h; neutral wells = 0, positive control = 100. activation (reporter increase), % at 12.5 µM. hit rate 0.3% among 340,000. AID 602342;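 active means mean replicate activation score at least 90 and every replicate individually at or above 90; inconclusive means only one of the two criteria met; inactive means neither criterion met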;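 further: higher luciferase means less miR-122 activity so hits act as miR-122 inhibitors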
DNA binding = binds DNA, flagging false Rad54 inhibitor hits; shares compounds with RAD54 inh; Acridine orange-DNA displacement, fluorescence polarization, 20 min; AC50, µM (series often up to 35 µM), without a hit: at the top dose activity change, negative = DNA binding; hit rate 8% among 460;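 active means signal drop giving an AC50 within twice the top valid tested concentration of each sample, actives reach about 35 µM in these data; inactive means activity opposite to expected, plus the rest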;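 further: polarization loss reports compound binding to salmon sperm DNA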
DNA binder FP = binds DNA, flagging false RAD52 inhibitor hits | shares compounds with RAD52 inh | Salmon sperm DNA/acridine orange FP displacement, DNA binding | AC50, µM | hit rate 8% among 1,000;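 active means fitted half-maximal concentration for signal loss at or below twice the highest dose tested, in every separate run, actives reach about 64 µM in these data; inconclusive means runs disagree, or flat partial signal loss, or poor fit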
* hit, by the source's call; i = inactive; u = inconclusive; x = no result shown; [ ] = remark or other dose. This is a sample that favours compounds with a hit; in the whole collection about 1.5% have one here.

SMILES	NRP1-CendR mod	RAD54 inh	FID counter	N-glyco inh	RAD52 inh	miR122 inh	DNA binding	DNA binder FP
COc1cc2ccccc2cc1C(=O)N(CCN(C)C)c1nc2c(OC)ccc(OC)c2s1	7	60*	32	-5	94*	-4	-5%	i
CCOC(=O)c1cnc2c(Cl)cccc2c1NCCCN1CCOCC1	0	u	32	-3	16	-2	-22%	x
COCCn1c(SCC(=O)Nc2ccc3c(c2)OCCO3)nc2ccccc2c1=O	-10	5	x	4	-14	-5	x	x
CCN(CC)CCNc1nc(SC)nc2sc3c(c12)CCN(C)C3	-12	53*	27	-2	56*	-14	6%	i
O=C(C[C@@H]1C=C[C@H](NS(=O)(=O)c2ccc(F)cc2)[C@@H](CO)O1)NCc1ccncn1	x	-3	x	x	-9	-1[16.7 µM]	x	x
O=C(C1CCCC1)N1CC2(C1)[C@@H](c1ccccc1)[C@@H](CO)N2Cc1cncnc1	x	x	x	x	-8	x	x	x
CCN(CC)CCSc1nnc2c3cc(C)ccc3n(Cc3ccccc3)c2n1	4	u	9	-6	35	2	2%	x
Nc1nc(N)c2c(ccc3nccc32)[nH]1	6	62*	8	13	77*	x	-14%	i
COc1ccc(OC)c2sc(N(CCN(C)C)C(=O)c3ccc4ccccc4c3)nc12	4	69*	19	-2	93*	-5	5%	i
COc1cccc(C#Cc2ccc3c(c2)[C@H]2[C@H](CCN2S(=O)(=O)c2ccccc2)[C@H](CO)N3)c1	x	4	x	x	15	-1[16.7 µM]	x	x
c1ccn(CCc2ccncc2)c1	16	4	x	1	-19	-5	x	x
COc1cc(NS(=O)(=O)c2ccc(NC(=S)NC(=O)c3cccs3)cc2)nc(OC)n1	-6	x	-25	0	x	x	x	x
Oc1ccc(Nc2nc(N3CCCC3)c3ccccc3n2)cc1	10	60*	20	53*	67*	3	i	i
CCN1C(=O)CCN(C2CCCC2)c2nc(Nc3ccc(C(=O)NC4CCN(C)CC4)cc3OC)ncc21	21	u	x	55*	63*	6	3%	i
CCOn1c(=O)c[n+]([O-])c2ccccc21	-27	-8	2	0	-136	2	x	x
CC(CN1CCN(CCOCCO)CC1)CN1c2ccccc2Sc2ccc(Cl)cc21 (configuration not stated)	-5	12	x	-5	12	x	x	x
COc1cc2nc(Nc3ccc(F)cc3)nc(N)c2cc1OC	2	59*	20	0	62*	x	11%	59µM*
Cc1ccc(-c2nc(CSCC(=O)NCCCN3CCOCC3)c(C)o2)cc1	-7	-7	5	2	x	-13	x	x
CCN1CCCC1CNC(=O)c1ccc2c(c1)NC(=O)/C(=C\c1ccc(OC)c(OC)c1)S2 (configuration not stated)	9	69*	23	-7	73*	-15	-3%	i
Cn1c2ccccc2c(=O)c2cc(NCCCN3CCOCC3)ccc21	-6	116*	x	19	70*	-8	2%	i
COc1cccc2sc3cc(NCCCN4CCOCC4)ccc3c(=O)c12	-2	78*	x	6	62*	-10	3%	i
COCC#Cc1cnc2c(c1)C(=O)N([C@H](C)CO)C[C@@H](C)[C@H](CN(C)Cc1ccccc1F)O2	x	x	x	x	x	1[16.7 µM]	x	x
CCN(CC)CCN(C(=O)C1=COCCO1)c1nc2c(OC)ccc(OC)c2s1	8	77*	19	0	88*	x	10%	i
Nc1cc2ccncc2c2ccccc12	-1	70*	27	-2	60*	-8	-14%	i
COc1ccc(-c2cnc3c(NC(C)=O)cc(-c4cccc(C(=O)NCCN(C)C)c4)cn23)cc1OC	-9	76*	x	-8	101*	-7	1%	i
SMILES	NRP1-CendR mod	RAD54 inh	FID counter	N-glyco inh	RAD52 inh	miR122 inh	DNA binding	DNA binder FP
Cc1c(C)n(CCN(C)C)c2ccc(C(=O)OCCN(C)C)cc12	8	104*	62*	7	103*	-5	i	i
Cc1onc(-c2ccccc2Cl)c1C(=O)N1CCOC12CCCCC2	3	6	-5	-1	-1	1	x	x
CCN1CCN(C(=O)c2ccc3c(=O)n(Cc4ccccc4OC)c(=S)[nH]c3c2)CC1	6	-1	11	-2	x	5	x	x
COc1ccc(C(=O)Nc2cc([N+](=O)[O-])ccc2N2CCN(C)CC2)cc1	1	x	18	-3	x	x	x	x
CCOC(=O)c1c(NC(=O)c2ccc(S(=O)(=O)N3CCOCC3)cc2)sc2c1CCN(C)C2	-47	89*	30	-1	59*	3	-7%	i
COc1ccc(OC)c(Nc2nc(NCCO)c3ccccc3n2)c1	6	94*	38*	15	88*	-4	-9%	i
CCOC(=O)c1cnc2ccc(OCC)cc2c1NCCCN1CCOCC1	-3	101*	55*	13	70*	-3	-4%	i
CC(C)OCC(O)CN1CCN(CCN2C(=O)c3cccc4cccc(c34)C2=O)CC1 (configuration not stated)	-5	79*	20	33*	93*	-5	-13%	i
CC[C@@H](C)[C@@H](CO[C@@H](Cc1ccccc1)C(=O)N[C@@H](CCS(C)(=O)=O)C(=O)OC(C)C)NCC(N)CS (some centres not stated)	x	x	x	x	26	x	x	x
CCN(CC)CCN1CCN(c2cncc(-c3cccc(N)c3)n2)CC1	2	73*	x	2	99*	0	-11%	i
CN1CCC[C@H]1CCNc1ccc2c(=O)c3ccccc3n(C)c2c1	4	90*	x	8	50*	-4	-10%	i
N#CCCN(CCC#N)S(=O)(=O)c1ccc(C(=O)Nc2nnc(C3=COCCO3)o2)cc1	8	-1	-17	2	-16	-15	x	x
CC(=O)Nc1cc(-c2cccc(C(=O)NCCN(C)C)c2)cn2c(-c3ccc(C(C)=O)cc3)cnc12	2	101*	x	-5	71*	-13	-18%	i
CC(=NNC(=S)N1CCCCC1)c1cccc(C)n1	9	x	x	-10	-16	x	x	x
C[C@H](CO)N1C[C@H](C)[C@H](CN(C)C(=O)NC2CCCCC2)OCCCC[C@H](C)Oc2ccc(NS(=O)(=O)c3cn(C)cn3)cc2C1=O	x	-8	x	x	15	27[16.7 µM]	x	x
COc1cccc(-c2cnc3c(NC(C)=O)cc(-c4cccc(C(=O)NCCN(C)C)c4)cn23)c1	13	78*	x	-4	100*	2	0%	i
